The results in this text go back to article PMC5540273 (PLoS ONE, 2017).

Among the test systems are HIPK3; HIPK4; HPK1; HUNK; ICK; IGF1R; INSRR.
What all share (conditions): concentration: 1 μM, replicates: in singlicate; n = 1
The subject of a further test is T1, IKK-alpha.
T1 construct: gene CHUK

A further test concerns T2, IKK-beta.
T2 construct: gene IKBKB

Another test concerns T3, IKK-epsilon.
T3 construct: gene IKBKE
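Note: KINOMEscan kinase panel screen.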

Take `Nc1n[nH]c2ncc(-c3ccccc3)cc12` [SB-517081]: the “%Inh” value with HIPK3 came out at 12%; in the test on HIPK4, 0%; with HPK1, 44%; in the test with HUNK, 13%; in the test with ICK, 0%; with IGF1R, 18%. In addition, the “%Inh” value was 27% in the test on IKK-alpha, 65% in the test with IKK-beta, 13% with IKK-epsilon and 0% in the test with INSRR.

For the molecule `O=C(NCc1cccs1)c1cc(C(=O)c2c(Cl)cccc2Cl)c[nH]1` [GW823670], the “%Inh” value is 0% with HIPK3; 0% with HIPK4; 37% in the test on HPK1; 31% with HUNK; 0% in the test on ICK; 1% in the test on IGF1R. Also, the “%Inh” value in the test with IKK-alpha worked out at 0%; in the test with IKK-beta, 0%; in the test on IKK-epsilon it was 3%; in the test on INSRR, 0%.

On to `Nc1ncnc2c1ncn2-c1cccc(F)c1` [SKF-97560], for which the “%Inh” value in the test with HIPK3 turned out to be 14%; in the test with HIPK4, 6%; in the test with HPK1 it was 23%; in the test on HUNK, 10%; with ICK it was 6%; in the test with IGF1R it was 1%. Moreover, the “%Inh” value in the test with IKK-alpha is listed as 13%; in the test on IKK-beta it was 19%; in the test with IKK-epsilon, 23%; in the test on INSRR, 0%.

In the case of `CCc1ccc(-c2ccc3c(c2)-c2nn(C)cc2S(=O)(=O)N3C)cc1`, the “%Inh” value is 0% with HIPK3; 0% in the test with HIPK4; 18% in the test on HPK1; 47% in the test with HUNK; 0% with ICK; 0% in the test on IGF1R. Moreover, the “%Inh” value turned out to be 0% with IKK-alpha, 1% in the test with IKK-beta, 0% in the test on IKK-epsilon and 0% with INSRR.
